# Test results taken from PubChem BioAssay AID504332 (National Center for Advancing Translational Sciences (NCATS), 2011).
# Screen size: about 350,000 compounds; about 31,000 (8.9%) were called active. Roughly 15% stayed inconclusive and do not appear here. Calls follow the shape of the dose curve; as a rule, active = well fitted inhibition curve with a large enough effect; inconclusive = small, poorly fitted or top-dose-only effect; inactive = no such curve, though single readings can be large or run the other way. The list comes from a sample in which actives are over-represented; it also holds similar structures and randomly drawn compounds.
# Molecular target: Histone-lysine N-methyltransferase EHMT2 (Homo sapiens) (UniProt Q96KQ7)
# Assay: qHTS Assay for Inhibitors of Histone Lysine Methyltransferase G9a; also: nearly all actives have a fitted effect of over 75% in size
# Details: G9a H3K9 monomethylation, AlphaScreen, 2 h; series mostly up to 59 µM; activity, negative = inhibition: at the top concentration
# Method in brief: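 AlphaScreen read-out: biotin-H3K9 peptide (500 nM) methylation by 20 nM enzyme with 20 uM SAM, 2 h at room temperature after 15 min compound preincubation; anti-monomethyl H3K9 antibody plus donor/acceptor beads, 10 min dark.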
# % is scaled to controls: 0 for no effect and ±100 for the full control effect; potency is read from the fitted curve at half-maximal effect.
# Sequence of Histone-lysine N-methyltransferase EHMT2 (Homo sapiens) (Q96KQ7 913-1193 limits assumed): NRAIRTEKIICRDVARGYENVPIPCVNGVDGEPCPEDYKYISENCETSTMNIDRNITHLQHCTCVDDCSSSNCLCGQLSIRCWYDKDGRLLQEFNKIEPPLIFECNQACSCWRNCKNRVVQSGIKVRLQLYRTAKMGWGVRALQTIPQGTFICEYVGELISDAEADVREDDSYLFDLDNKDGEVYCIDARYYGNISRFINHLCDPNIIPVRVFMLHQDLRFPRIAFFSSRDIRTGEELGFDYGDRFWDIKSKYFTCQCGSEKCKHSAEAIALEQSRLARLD
SMILES,"activity, negative = inhibition",Potency
O=C(CNC(=O)c1ccccc1Br)NCCSc1ccc(Br)cc1,-0.242% [at 102 µM] (inactive),
CCc1ccccc1S(=O)(=O)Cc1ccc(C(=O)NCCc2ccccc2)o1,21.5% [at 102 µM] (inactive),
COc1ccc(OC)c(NC(=O)CSC2=Nc3ccccc3C3=NC(CC(=O)NCCc4ccccc4)C(=O)N23)c1 (stereo not given),-2.77% (inactive),
Cc1ccc(S(=O)(=O)N2CCN(C(=O)c3ccccc3-c3nc4ccccc4s3)CC2)c(C)c1,-36.1% [at 102 µM] (inactive),
COc1ccc(C(=O)c2c3ccc([N+](=O)[O-])cc3[n+]([O-])n2CCCN)cc1,-22.2% [at 2.33 µM] (inactive),
CC(Oc1ccc2ccccc2c1)C(=O)NNC(=S)NC(=O)c1ccco1 (stereo not given),,20 µM (active)
COc1ccc(OCCCON2C(=O)c3ccccc3C2=O)cc1,-9.02% (inactive),
O=C(CN1CCCSc2ccccc21)N1CCN(S(=O)(=O)c2ccccc2)CC1,,56.2 µM (active)
Cc1cc(N2C(=O)C(O)=C(C(=O)c3ccc(C)o3)C2c2ccc(OCc3ccccc3)cc2)no1 (stereo not given),,31.6 µM (active)
N#Cc1c(Cl)nc(-c2cccnc2)nc1-c1ccccc1,-10.7% [at 2.33 µM] (inactive),
Cc1cc(C)n2nc(C(=O)OCC(=O)N(C)CC(=O)Nc3ccc(F)cc3)nc2n1,-2.62% [at 12.7 µM] (inactive),
CCOc1ccc(NC(=O)c2cnn(-c3ccccc3)c2-n2cccc2)cc1,-16.2% (inactive),
CCN(CC)S(=O)(=O)c1ccc(C(=O)N=c2sc3cccc(OC)c3n2C)cc1,31.3% (inactive),
CN(C)/C=C1\C=C(c2ccccc2)OC1=O,,39.8 µM (active)
COC(=O)c1ccccc1NC(=O)c1ccc2c(=O)n3c(nc2c1)CCCCC3,6.89% (inactive),
O=C(CNCc1ccco1)Nc1cc(S(=O)(=O)N2CCOCC2)ccc1N1CCCC1,,50.1 µM (active)
COc1ccc(C2Sc3ccccc3NC3=C2C(=O)c2ccccc23)c(OC)c1OC (stereo not given),,11.2 µM (active)
Cc1ccc(CSCC(N)C(=O)O)cc1 (stereo not given),,15.8 µM (active)
Cc1cccc(N2CCN(C(=O)c3ccc(Nc4nc5ccccc5n5nnnc45)cc3)CC2)c1C,8.07% (inactive),
CCOc1cc(C(=S)N2CCOCC2)ccc1OS(=O)(=O)c1ccc(Br)cc1,24% [at 102 µM] (inactive),
CCOc1ccc(-c2noc(CCC(=O)NC3CCCC3)n2)cc1OC,20.6% [at 102 µM] (inactive),
O=C(CCN1C(=O)C2CCCCC2C1=O)Nc1ccc(OC(F)F)cc1 (stereo not given),-6.31% [at 102 µM] (inactive),
S=c1[nH]nc(Nc2ccccc2)s1,,1.12 µM (active)
Cc1cc(=O)[nH]c(SCC(=O)N2c3ccccc3CC2C)n1 (stereo not given),-1.7% [at 12.7 µM] (inactive),
CN1C(=O)c2cccc3c(N)ccc(c23)C1=O,-11.1% [at 2.33 µM] (inactive),

SMILES,"activity, negative = inhibition",Potency
c1ccc2c(c1)CCc1snnc1-2,-5.46% [at 0.501 µM] (inactive),
O=C(COC(=O)Cn1[nH]c(=O)c2ccccc2c1=O)Nc1c(Cl)cccc1C(F)(F)F,2.11% [at 0.501 µM] (inactive),
O=[N+]([O-])c1ccc2nc(-c3ccccn3)[nH]c2c1,3.58% [at 102 µM] (inactive),
COc1cccc(/C=C2\C=C(c3ccc(C)cc3)OC2=O)c1OC(C)=O,-18.6% [at 102 µM] (inactive),
O=C(CNS(=O)(=O)c1ccc2c(c1)OCCCO2)N1CCN(c2ccc(F)cc2)CC1,24.8% [at 12.7 µM] (inactive),
COc1cc(C2C(C(=O)c3ccc(C)o3)=C(O)C(=O)N2Cc2cccnc2)ccc1O (stereo not given),-13.2% (inactive),
Cc1cccc(C)c1NC(=O)CN(C)C(=O)CCC(=O)c1ccccc1,11.7% [at 2.33 µM] (inactive),
CCc1c(C)[nH]c(=S)c(C#N)c1C,,1.12 µM (active)
CSc1ncc(Cl)c(C(=O)Nc2ccc(S(=O)(=O)N3CCCC(C)C3)cc2)n1 (stereo not given),-29.4% (inactive),
COC(=O)CC1Oc2ccccc2-n2cc(-c3ccccc3)nc21 (stereo not given),-1.05% (inactive),
COc1ccc(-n2cnc3cc(NCc4ccco4)ccc32)cc1,,44.7 µM (active)
CCOC(=O)c1cc(-c2ccccc2C)n(Cc2cc(C)no2)n1,-5.1% [at 0.501 µM] (inactive),
Oc1ccc(N=Nc2nccs2)c(O)c1,,44.7 µM (active)
COc1ccc(-n2c(=O)c3c(c4cc(OC)ccc4n3C)n(Cc3cccc(C)c3)c2=O)cc1,2.9% (inactive),
O=C(CSc1nc(=O)[nH]c2c1CCCC2)Nc1cc(C(F)(F)F)ccc1Cl,10.2% (inactive),
O=C(c1cccc([N+](=O)[O-])c1)N1CCN(Cc2ccccc2)CC1,16.3% [at 102 µM] (inactive),
O=C(NC1CC1)c1ccc2c(c1)NC(=O)c1ccccc1S2,-14.9% [at 102 µM] (inactive),
COc1ccc(NC(=O)C(C)N2c3cccc4cccc(c34)S2(=O)=O)c(OC)c1 (stereo not given),4.35% [at 102 µM] (inactive),
COc1cc(/C=N/NC(=O)c2ccc(N3CCCC3=O)cc2)ccc1O,65.8% [at 102 µM] (inactive),
CCN(CC)CCN(C(=O)c1cc(Cl)sc1Cl)c1nc2cc3c(cc2s1)OCO3,,50.1 µM (active)
CCC1C/C(=C/c2cccs2)C(=O)/C(=C/c2cccs2)C1 (stereo not given),,39.8 µM (active)
O=C(/C=C/Sc1ncn[nH]1)c1ccc(Cl)cc1,,39.8 µM (active)
C=CCn1c(COc2cccc3cccnc23)nnc1SCC(=O)OC,-28.7% (inactive),
O=C(Nc1nnc(S(=O)(=O)N2CCCc3ccccc32)s1)c1cccc(F)c1,-6.49% (inactive),
Cc1ccc(CN2CC(C(=O)NNC(=O)Cn3ccc(C(F)(F)F)n3)CC2=O)cc1 (stereo not given),-2.67% [at 12.7 µM] (inactive),

SMILES,"activity, negative = inhibition",Potency
Cc1cc([N+](=O)[O-])nn1Cc1ccc(F)cc1,8.26% [at 102 µM] (inactive),
COCCN1C(=O)N[C@@H](c2ccccc2)C(C(=O)OC)=C1C,-3.9% [at 102 µM] (inactive),
O=C(NNC(=O)c1cc(S(=O)(=O)N2CCCCC2)ccc1Cl)c1ccccc1O,36.2% [at 12.7 µM] (inactive),
O=C(CNC(=O)c1cccs1)N/N=C/c1cccc(Br)c1,18.8% [at 102 µM] (inactive),
Cc1nnc(NC(=O)CSc2nc3c([nH]c4ccccc43)c(=O)n2-c2cccc(Cl)c2)s1,6.79% (inactive),
Cc1ccc(F)cc1S(=O)(=O)N1CCC(c2nc3ccccc3s2)CC1,31.1% (inactive),
N#Cc1c(-c2ccc(Cl)cc2)c2c([nH]c1=S)CCCC2,-10.4% (inactive),
CC(C)OCCCn1c(SCC(=O)c2ccccc2)nc2c(sc3ccccc32)c1=O,-2.03% (inactive),
COC(=O)Cc1[nH]n(-c2nc3ccccc3s2)c(=O)c1C(C)=Nc1ccc(OC)cc1,,2.82 µM (active)
CN(CC(=O)NCC(c1ccccc1)N1CCCC1)S(=O)(=O)c1ccc(Cl)cc1 (stereo not given),-5.36% [at 12.7 µM] (inactive),
Cc1ccc(NC(=O)CCCNC(=O)c2ccc(Cl)cc2)cc1S(=O)(=O)N1CCCCC1,-49.7% [at 102 µM] (inactive),
CC(C)CN(C(=O)CSc1nncn1C)C1CCS(=O)(=O)C1 (stereo not given),7.97% [at 2.33 µM] (inactive),
Cc1nnc(SCC(=O)NCc2ccccc2Cl)c2nn(-c3ccccc3)c(C)c12,-24.3% (inactive),
Cc1ccc(N2C(=O)C3C4C=CC(CC4)C3C2=O)cc1Br (stereo not given),-6.84% [at 0.501 µM] (inactive),
Cc1ccc(OCC(=O)Nc2nnc(-c3ccco3)s2)cc1,-20.3% [at 102 µM] (inactive),
COC(=O)c1ccc(NCC(=O)c2ccccc2)cc1,,50.1 µM (active)
Cc1ccc(-n2nnnc2CNC(=O)c2ccccc2C)cc1C,2.96% (inactive),
CCCN(C(=O)Cn1cc(S(=O)(=O)N2CCN(c3ccccc3F)CC2)c2ccccc2c1=O)c1cccc(C)c1,-28.5% (inactive),
COc1ccccc1CNC(=O)c1ccccc1NC(=O)c1nsc2ccccc12,-2.06% (inactive),
Oc1ccccc1/C=N/n1c(-c2cccs2)n[nH]c1=S,,1.58 µM (active)
CCOc1c(OC)cccc1C(=O)NCC1(c2ccccc2)CCCC1,82.4% [at 102 µM] (inactive),
OC(c1ccc(Cl)cc1)C(CN1CCOCC1)c1ccccc1 (stereo not given),-30.5% [at 2.33 µM] (inactive),
CC(=O)Nc1ccc(C(=O)CSc2nc3ccc(C)cc3[nH]2)cc1,,7.08 µM (active)
Cc1cccc(N(C(=O)Cc2cccs2)C(C(=O)NCc2ccco2)c2ccncc2)c1 (stereo not given),5.39% [at 102 µM] (inactive),
Cc1ccccc1-n1nc(C)c2cc(C(=O)NC3CC3)sc21,,79.4 µM (active)

SMILES,"activity, negative = inhibition",Potency
CCOc1ccc(CN2CCN(Cc3ccc(C)o3)CC2CCO)cc1 (stereo not given),,70.8 µM (active)
O=C1Cc2cc(S(=O)(=O)Nc3ccc(OC(F)(F)F)cc3)cc3c2N1CCC3,-4.45% (inactive),
Cc1ccnc(NC(=O)CCNS(=O)(=O)c2ccc(C)c(C)c2)c1,52.3% [at 102 µM] (inactive),
CS(=O)(=O)c1ccc2nc(NC(=O)c3ccc(N4CCCC4=O)cc3)sc2c1,7.63% [at 102 µM] (inactive),
Cc1c(Cl)cnc(NC(=O)COC(=O)c2ccc(S(=O)(=O)NCc3ccco3)cc2)c1Cl,,44.7 µM (active)
COc1cccc(C(=O)Nc2ccc3oc(-c4ccc5ccccc5c4)nc3c2)c1,-48.7% (inactive),
CCCNc1ncnc2c1c(-c1ccccc1)cn2-c1ccc(OCC)cc1,-35.9% (inactive),
COC(=O)c1ccccc1NC(=O)Cn1c(=O)cc(C)c2c(C)nn(-c3cccc(Cl)c3C)c21,1.79% (inactive),
O=C(CCn1c(=O)[nH]c2ccccc2c1=O)NCCCN1CCN(c2cccc(Cl)c2)CC1,-3.86% (inactive),
Cc1cccc(-n2ccnc2SCC(=O)Nc2cccc3ccccc23)c1C,,12.6 µM (active)
COc1ccc(OC)c(CNC(=O)CN2C(=O)CCn3nc(-c4cn(C)c5ccccc45)cc32)c1,-26.2% (inactive),
O=C(COc1cccc2ccccc12)Nc1cc(S(=O)(=O)N2CCOCC2)ccc1N1CCOCC1,-25.6% [at 102 µM] (inactive),
Cc1ccc2sc(N(Cc3cccnc3)C(=O)C3COc4ccccc4O3)nc2c1C (stereo not given),-4.67% (inactive),
CCN(CC(=O)Nc1ccccc1C(F)(F)F)C(=O)C1CCN(C(=O)Nc2ccccc2)CC1,2.62% (inactive),
COc1ccc2nc(Nc3nc(-c4ccncc4)cs3)sc2c1,4.27% [at 102 µM] (inactive),
O=C(O)c1ccc(CSc2nc3cccnc3n2Cc2cccc(F)c2)cc1,6.5% (inactive),
Cn1cc(/C=C/c2nc3ccccc3c(=O)n2-c2cccc([N+](=O)[O-])c2)c2ccccc21,-7.57% (inactive),
CCc1nc2cccnc2n1-c1ccc(CC(=O)Nc2c(C)cccc2C)cc1,-10.5% (inactive),
Cc1cccc(N=C2SC(C)CN2C(=O)CN2C(=O)NC3(CCCC3)C2=O)c1 (stereo not given),-1.2% [at 0.501 µM] (inactive),
CN1CCN(C2(CNC(=O)COc3ccc(C(C)(C)C)cc3)CCCCC2)CC1,8.13% (inactive),
COc1ccccc1-c1oc2ccccc2c1C#CCCCCO,7.94% [at 0.501 µM] (inactive),
COc1ccc(-c2nn(-c3ccccc3)cc2C(=O)Nc2nc(CC(C)=O)ns2)cc1,-1.95% (inactive),
COC(=O)/C(NC(C)=O)=C(\C)c1ccc(Cl)cc1,-9.9% (inactive),
COc1ccc(C(=O)NC(=S)N2CCNC(=O)C2CC(=O)OC(C)C)cc1 (stereo not given),,25.1 µM (active)
Cc1onc(-c2ccccc2Cl)c1C(=O)OCc1nnc(-c2ccccc2)o1,28.6% [at 102 µM] (inactive),
